# Laboratory results taken from PubChem BioAssay.
# The source made the active and inactive calls. The rule behind the calls is not given here.
# Molecular target: Botulinum neurotoxin type A (Clostridium botulinum) (UniProt P0DPI0)
# Test: BoNT/A light chain protease inhibitors, biochemical, multiplex microsphere flow cytometry, validation set (AID 588460)
# Conditions: at 10 µM, active compounds read high
# Sequence of Botulinum neurotoxin type A (Clostridium botulinum) (P0DPI0 whole entry, looked up): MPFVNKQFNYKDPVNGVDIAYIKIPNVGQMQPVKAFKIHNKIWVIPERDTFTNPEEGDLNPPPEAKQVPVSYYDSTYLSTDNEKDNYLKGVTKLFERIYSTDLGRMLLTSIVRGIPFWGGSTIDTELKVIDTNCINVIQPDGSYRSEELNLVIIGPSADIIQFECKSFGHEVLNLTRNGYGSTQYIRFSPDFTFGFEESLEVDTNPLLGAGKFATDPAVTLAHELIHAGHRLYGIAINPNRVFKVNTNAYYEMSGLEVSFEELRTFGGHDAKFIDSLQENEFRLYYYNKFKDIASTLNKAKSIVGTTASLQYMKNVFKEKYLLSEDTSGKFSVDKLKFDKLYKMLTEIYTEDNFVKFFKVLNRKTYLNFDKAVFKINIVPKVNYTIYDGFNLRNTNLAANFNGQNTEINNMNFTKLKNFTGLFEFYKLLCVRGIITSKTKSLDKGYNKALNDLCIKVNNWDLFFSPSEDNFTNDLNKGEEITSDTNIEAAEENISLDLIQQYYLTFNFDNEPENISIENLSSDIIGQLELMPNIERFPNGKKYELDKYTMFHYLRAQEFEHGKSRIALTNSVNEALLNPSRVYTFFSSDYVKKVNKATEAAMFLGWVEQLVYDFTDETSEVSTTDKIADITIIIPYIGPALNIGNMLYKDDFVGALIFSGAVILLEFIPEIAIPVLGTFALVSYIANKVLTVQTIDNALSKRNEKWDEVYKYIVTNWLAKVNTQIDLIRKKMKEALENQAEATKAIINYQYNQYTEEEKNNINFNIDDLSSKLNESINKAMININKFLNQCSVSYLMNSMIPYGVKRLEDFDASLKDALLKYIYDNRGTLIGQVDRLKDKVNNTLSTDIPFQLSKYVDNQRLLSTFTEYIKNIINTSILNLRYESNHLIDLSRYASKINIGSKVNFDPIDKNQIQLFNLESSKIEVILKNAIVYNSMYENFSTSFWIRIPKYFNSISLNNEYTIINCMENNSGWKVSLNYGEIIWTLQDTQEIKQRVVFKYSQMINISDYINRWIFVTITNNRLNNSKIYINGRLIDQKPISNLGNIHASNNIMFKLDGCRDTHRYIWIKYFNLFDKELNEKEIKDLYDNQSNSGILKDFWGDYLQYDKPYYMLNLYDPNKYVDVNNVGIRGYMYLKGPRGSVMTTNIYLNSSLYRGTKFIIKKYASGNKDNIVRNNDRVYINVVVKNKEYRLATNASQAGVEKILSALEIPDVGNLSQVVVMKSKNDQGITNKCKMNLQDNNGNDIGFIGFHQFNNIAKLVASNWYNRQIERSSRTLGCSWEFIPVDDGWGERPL
row,Structure (SMILES),inhibition
1,O=C1CC(c2ccc(OCCCCCOc3ccc(C4CC(=O)NC4=O)cc3)cc2)C(=O)N1 (stereo not given),1.1% (inactive)
2,CC(=O)NC(NC(=S)N1CCCCCC1)C(Cl)(Cl)Cl (stereo not given),-2.4% (inactive)
3,CC(C)(S)[C@@H](N)C(=O)O,-0.8% (inactive)
4,CN1CCN(CCCN2c3ccccc3Sc3ccc(C(F)(F)F)cc32)CC1,-0.5% (inactive)
5,CCc1cn([C@H]2C[C@H](O)[C@@H](CO)O2)c(=O)[nH]c1=O,-2.2% (inactive)
6,CSCCC1NC2(C(=O)Nc3ccc(Cl)cc32)[C@@H]2C(=O)N(C3CCCC3)C(=O)[C@H]12 (stereo not given in full),-1.4% (inactive)
7,Cc1ccc(CN2CCN(Cc3cn[nH]c3C3CCCCC3)CC2CCO)cc1 (stereo not given),-0.4% (inactive)
8,O=C(CCCN1C(=O)/C(=C\c2cccs2)SC1=S)Nc1ccccn1,5.2% (inactive)
9,Cc1cccc(C2=N/C(=C\c3cccnc3)C(=O)O2)c1,1.9% (inactive)
10,c1ccc(SSc2ccccc2)cc1,-1.5% (inactive)
11,OC(CCN1CCCC1)(c1ccccc1)C1CCCCC1 (stereo not given),-0.7% (inactive)
12,COC(=O)c1cc(COc2ccc3ccc(=O)oc3c2)c(C)o1,-1.4% (inactive)
13,NS(=O)(=O)c1ccc(CCNC(=O)C2CCCN2C(=O)OCc2ccccc2)cc1 (stereo not given),-0.7% (inactive)
14,CCOC(=O)C(NC(C)=O)C(O)c1ccc([N+](=O)[O-])cc1 (stereo not given),2.6% (inactive)
15,Cc1ccnc(NS(=O)(=O)c2ccc(N)cc2)n1,-0.3% (inactive)
16,COc1ccc(CCNC(=O)c2c(O)c3c([nH]c2=O)CCCC3)cc1,0.3% (inactive)
17,CNC[C@H](O)c1ccc(O)c(O)c1,-0.9% (inactive)
18,CC(NC(=O)OCc1ccccc1)C(=O)N1CC(O)CC1C(=O)O (stereo not given),-0.7% (inactive)
19,Cc1ccc2c(CC(=O)O)coc2c1,-1.3% (inactive)
20,CC12CCCCN1CCCc1c2[nH]c2ccccc12 (stereo not given),-0.2% (inactive)

row,Structure (SMILES),inhibition
1,CCN1/C(=C/C=C/C=C/c2sc3ccccc3[n+]2CC)Sc2ccccc21,16.8% (inactive)
2,N#C/C(C(N)=O)=c1/ccc2c(c1)N1C3=C(CCCC3)CC3CCCCC31N=2 (stereo not given),2.4% (inactive)
3,COc1ccc(-c2cc(C(=O)N3CCOCC3)c3cc(C)ccc3n2)cc1,-2.6% (inactive)
4,Cn1cc(CN2CCN(CCO)CC2)c(-c2ccc(Oc3ccccc3)cc2)n1,0.5% (inactive)
5,Cc1ccc2c(c1)c1c3n2CCCNC3CCC1 (stereo not given),1.9% (inactive)
6,COc1cc2c(cc1OC)CN(C(=O)c1ccc(S(=O)(=O)N(C)c3ccccc3)cc1)CC2,0.6% (inactive)
7,C[C@H]1C[C@@H]2[C@H]([C@@H](O)C[C@@]3(C)[C@H]2CC[C@]3(O)C(=O)CO)[C@@]2(C)C=CC(=O)C=C12,0.7% (inactive)
8,COc1ccc2c(c1OC)C(=O)N1C2SC[C@H]1C(=O)NC1CC(C)(C)NC(C)(C)C1 (stereo not given in full),-0.5% (inactive)
9,COc1cc2cc(C(=O)O)[nH]c2c(OC)c1OC,-0.4% (inactive)
10,CC(C)(C)N(Cc1ccccc1)C(=O)c1ccc(Br)o1,0.8% (inactive)
11,O=C(NCc1ccc(N2CCCC2=O)cc1)c1ccc(F)cc1,-0.6% (inactive)
12,COc1ccc(C(CC(=O)N2CCOCC2)C(C)C)cc1 (stereo not given),-1.9% (inactive)
13,COc1ccc(NC(=O)C2CSC3c4ccccc4C(=O)N23)cc1 (stereo not given),-0.2% (inactive)
14,COc1ccc(C2OC[C@H]3O[C@H](O)[C@H](NC(C)=O)[C@@H](O)[C@@H]3O2)cc1 (stereo not given in full),-1.7% (inactive)
15,CCOC(=O)N1c2ccccc2C=CC1OCC (stereo not given),-0.5% (inactive)
16,Cc1c(NC(=O)c2cccs2)cccc1[N+](=O)[O-],1.3% (inactive)
17,CCc1cc(=O)oc2cc3occ(-c4ccc(OC)c(F)c4)c3cc12,-0.9% (inactive)
18,CCc1oc2ccccc2c1C(=O)c1cc(Br)c(O)c(Br)c1,-0.5% (inactive)
19,Cc1ccc(CN2CCN(CCCc3ccccc3)CC2CCO)cc1 (stereo not given),-0.2% (inactive)
20,CCOC(=O)[C@H]1O[C@@H]1C(=O)N[C@@H](CC(C)C)C(=O)NCCC(C)C,-1.4% (inactive)

# Molecular target: Lethal factor (Bacillus anthracis) (UniProt P15917)
# Test: Lethal factor protease inhibitors, Bacillus anthracis, multiplex microsphere cleavage assay, validation set (AID 588461)
# Conditions: flow cytometry, at 10 µM, active compounds read high
# Sequence of Lethal factor (Bacillus anthracis) (P15917 whole entry, looked up): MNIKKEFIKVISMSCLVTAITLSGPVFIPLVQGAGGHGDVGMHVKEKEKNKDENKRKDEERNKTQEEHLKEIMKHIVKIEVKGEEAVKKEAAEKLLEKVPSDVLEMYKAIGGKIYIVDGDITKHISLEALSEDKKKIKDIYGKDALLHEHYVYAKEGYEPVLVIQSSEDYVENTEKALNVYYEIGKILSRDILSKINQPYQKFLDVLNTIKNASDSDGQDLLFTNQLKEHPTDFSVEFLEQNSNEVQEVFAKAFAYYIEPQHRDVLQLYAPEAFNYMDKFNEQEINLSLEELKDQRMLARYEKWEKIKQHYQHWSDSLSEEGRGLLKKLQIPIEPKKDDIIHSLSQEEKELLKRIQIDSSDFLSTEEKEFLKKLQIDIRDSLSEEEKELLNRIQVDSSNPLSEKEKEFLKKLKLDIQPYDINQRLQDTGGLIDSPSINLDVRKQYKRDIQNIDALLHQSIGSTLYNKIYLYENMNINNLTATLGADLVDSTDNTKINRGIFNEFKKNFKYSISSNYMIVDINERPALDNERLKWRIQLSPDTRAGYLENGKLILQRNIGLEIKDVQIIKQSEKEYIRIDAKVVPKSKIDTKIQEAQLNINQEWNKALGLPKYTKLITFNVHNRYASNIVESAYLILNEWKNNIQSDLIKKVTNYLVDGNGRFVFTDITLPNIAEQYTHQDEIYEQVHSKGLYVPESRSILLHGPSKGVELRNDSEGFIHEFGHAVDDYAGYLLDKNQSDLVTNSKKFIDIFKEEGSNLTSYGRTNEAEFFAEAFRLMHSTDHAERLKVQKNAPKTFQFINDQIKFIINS
row,Structure (SMILES),inhibition
1,O=C1CC(c2ccc(OCCCCCOc3ccc(C4CC(=O)NC4=O)cc3)cc2)C(=O)N1 (stereo not given),2.1% (inactive)
2,CC(=O)NC(NC(=S)N1CCCCCC1)C(Cl)(Cl)Cl (stereo not given),5.4% (inactive)
3,CC(C)(S)[C@@H](N)C(=O)O,1.1% (inactive)
4,CN1CCN(CCCN2c3ccccc3Sc3ccc(C(F)(F)F)cc32)CC1,-3.1% (inactive)
5,CCc1cn([C@H]2C[C@H](O)[C@@H](CO)O2)c(=O)[nH]c1=O,1.6% (inactive)
6,CSCCC1NC2(C(=O)Nc3ccc(Cl)cc32)[C@@H]2C(=O)N(C3CCCC3)C(=O)[C@H]12 (stereo not given in full),-11.2% (inactive)
7,Cc1ccc(CN2CCN(Cc3cn[nH]c3C3CCCCC3)CC2CCO)cc1 (stereo not given),-2.1% (inactive)
8,O=C(CCCN1C(=O)/C(=C\c2cccs2)SC1=S)Nc1ccccn1,18.8% (inactive)
9,Cc1cccc(C2=N/C(=C\c3cccnc3)C(=O)O2)c1,3.7% (inactive)
10,c1ccc(SSc2ccccc2)cc1,-8.9% (inactive)
11,OC(CCN1CCCC1)(c1ccccc1)C1CCCCC1 (stereo not given),-2.2% (inactive)
12,COC(=O)c1cc(COc2ccc3ccc(=O)oc3c2)c(C)o1,1% (inactive)
13,NS(=O)(=O)c1ccc(CCNC(=O)C2CCCN2C(=O)OCc2ccccc2)cc1 (stereo not given),1.2% (inactive)
14,CCOC(=O)C(NC(C)=O)C(O)c1ccc([N+](=O)[O-])cc1 (stereo not given),-2.3% (inactive)
15,Cc1ccnc(NS(=O)(=O)c2ccc(N)cc2)n1,-1.5% (inactive)
16,COc1ccc(CCNC(=O)c2c(O)c3c([nH]c2=O)CCCC3)cc1,-14.2% (inactive)
17,CNC[C@H](O)c1ccc(O)c(O)c1,-4.8% (inactive)
18,CC(NC(=O)OCc1ccccc1)C(=O)N1CC(O)CC1C(=O)O (stereo not given),1.4% (inactive)
19,Cc1ccc2c(CC(=O)O)coc2c1,-1.1% (inactive)
20,CC12CCCCN1CCCc1c2[nH]c2ccccc12 (stereo not given),-11.1% (inactive)

row,Structure (SMILES),inhibition
1,CCN1/C(=C/C=C/C=C/c2sc3ccccc3[n+]2CC)Sc2ccccc21,-36.6% (inactive)
2,N#C/C(C(N)=O)=c1/ccc2c(c1)N1C3=C(CCCC3)CC3CCCCC31N=2 (stereo not given),-2.3% (inactive)
3,COc1ccc(-c2cc(C(=O)N3CCOCC3)c3cc(C)ccc3n2)cc1,2.3% (inactive)
4,Cn1cc(CN2CCN(CCO)CC2)c(-c2ccc(Oc3ccccc3)cc2)n1,-1.5% (inactive)
5,Cc1ccc2c(c1)c1c3n2CCCNC3CCC1 (stereo not given),0.5% (inactive)
6,COc1cc2c(cc1OC)CN(C(=O)c1ccc(S(=O)(=O)N(C)c3ccccc3)cc1)CC2,3.4% (inactive)
7,C[C@H]1C[C@@H]2[C@H]([C@@H](O)C[C@@]3(C)[C@H]2CC[C@]3(O)C(=O)CO)[C@@]2(C)C=CC(=O)C=C12,-0.7% (inactive)
8,COc1ccc2c(c1OC)C(=O)N1C2SC[C@H]1C(=O)NC1CC(C)(C)NC(C)(C)C1 (stereo not given in full),-2.4% (inactive)
9,COc1cc2cc(C(=O)O)[nH]c2c(OC)c1OC,-3.8% (inactive)
10,CC(C)(C)N(Cc1ccccc1)C(=O)c1ccc(Br)o1,11.8% (inactive)
11,O=C(NCc1ccc(N2CCCC2=O)cc1)c1ccc(F)cc1,-3.8% (inactive)
12,COc1ccc(C(CC(=O)N2CCOCC2)C(C)C)cc1 (stereo not given),-8.6% (inactive)
13,COc1ccc(NC(=O)C2CSC3c4ccccc4C(=O)N23)cc1 (stereo not given),-3.8% (inactive)
14,COc1ccc(C2OC[C@H]3O[C@H](O)[C@H](NC(C)=O)[C@@H](O)[C@@H]3O2)cc1 (stereo not given in full),-9.6% (inactive)
15,CCOC(=O)N1c2ccccc2C=CC1OCC (stereo not given),3.6% (inactive)
16,Cc1c(NC(=O)c2cccs2)cccc1[N+](=O)[O-],5.7% (inactive)
17,CCc1cc(=O)oc2cc3occ(-c4ccc(OC)c(F)c4)c3cc12,-2.7% (inactive)
18,CCc1oc2ccccc2c1C(=O)c1cc(Br)c(O)c(Br)c1,-0.4% (inactive)
19,Cc1ccc(CN2CCN(CCCc3ccccc3)CC2CCO)cc1 (stereo not given),-3.4% (inactive)
20,CCOC(=O)[C@H]1O[C@@H]1C(=O)N[C@@H](CC(C)C)C(=O)NCCC(C)C,-2.8% (inactive)
